Source: PubChem (National Center for Advancing Translational Sciences (NCATS))
The list is not random: actives were taken first. Their share in the collection is about 1.3%.
Glioma ERSR ind – induces the endoplasmic reticulum stress response in human glioma cells; U87-MG GRP78 promoter luciferase reporter, 16 h; Potency, µM, inactives show top-dose activation, hits mostly activators; 420,000 tested, 0.02% active; AID 602332; note: potency is the fitted concentration of half-maximal effect; series mostly up to about 76 µM; % of control where 0% means no effect; nearly all actives have a fitted effect of over 35% in size
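Stably transfected U87-MG human glioma cells carrying a GRP78-based luminescent sensor were seeded at 1000 cells/well, pin-dosed with compounds and incubated 16 h. Luciferase reagent was then added, and end-point luminescence was read after 10 min at room temperature.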
Pin1 inhibitor – human Pin1 inhibition; Pin1 FP peptide displacement, HiFluor488, 10 min; Potency, µM (top dose mostly 115 µM), without a hit: at the top dose activity, negative = inhibition, actives largely listed as inhibitors; 390,000 tested, 0.009% active; AID 504891; active = well fitted inhibition curve with a large enough effect in the polarisation, with a control signal flat, not every such curve was filed as active; inconclusive = small, poorly fitted or top-dose-only effect, or effect the other way, or a change in a side signal; inactive = no such curve, though single readings can be large or run the other way; the % refers to the polarisation; note: potency is the fitted concentration of half-maximal effect; % is set by controls: 0 for no effect and ±100 for the full control effect
Target sequence (Q13526 whole entry, looked up): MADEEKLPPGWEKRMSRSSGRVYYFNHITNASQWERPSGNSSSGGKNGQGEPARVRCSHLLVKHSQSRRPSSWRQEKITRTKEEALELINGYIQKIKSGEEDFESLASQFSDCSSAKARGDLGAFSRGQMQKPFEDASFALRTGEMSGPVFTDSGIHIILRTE
WRN helicase inh – inhibitors of human WRN helicase; Q14191; WRN helicase unwinding, fluorescent forked duplex, kinetic; Potency, µM (highest dose often 114 µM), inactives show at the highest dose activity change, negative = inhibition, actives largely listed as inhibitors; 360,000 tested, 0.46% active; note: potency is the fitted concentration of half-maximal effect; % is set by controls: 0 for no effect and ±100 for the full control effect; nearly all actives have a fitted effect of over 55% in size
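Fluorescence dequenching readout, ex 525 nm/em 598 nm, kinetic mode: forked duplex DNA (100 nM final) with adjacent fluorophore and quencher unwound by WRN (20 nM final) with 2 mM ATP. Compound preincubation 15 min, room temperature.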
FEN1 inh – human FEN1 inhibition; Recombinant FEN1 flap cleavage, fluorescence, 15 min; Potency, µM (titrated, usually from 114 µM), inactives show at the top dose activity change, negative = inhibition, most hits filed as inhibitors; P39748; 390,000 tested, 0.35% active; AID 588795; note: potency is the fitted concentration of half-maximal effect; % is set by controls: 0 for no effect and ±100 for the full control effect; nearly all actives have a fitted effect of over 65% in size
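Compounds are tested as a concentration series against 10 nM FEN1; after a 15 min room-temperature preincubation, 50 nM substrate starts cleavage, with plate reads at 0 and 15 min. Normalized responses are fitted by a Hill equation.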
Tb PGK inh – T. brucei PGK inhibition; Potency, µM (series often up to 57.5 µM), for the others: top-dose activity change, negative = inhibition, actives largely listed as inhibitors; P07378; 380,000 tested, 0.043% active; PGK/GAPDH coupled, Kinase-Glo luminescence, 60 min; AID 602233; note: potency is the fitted concentration of half-maximal effect; % is set by controls: 0 for no effect and ±100 for the full control effect; nearly all actives have a fitted effect of over 60% in size
Target sequence (P07378 whole entry, looked up): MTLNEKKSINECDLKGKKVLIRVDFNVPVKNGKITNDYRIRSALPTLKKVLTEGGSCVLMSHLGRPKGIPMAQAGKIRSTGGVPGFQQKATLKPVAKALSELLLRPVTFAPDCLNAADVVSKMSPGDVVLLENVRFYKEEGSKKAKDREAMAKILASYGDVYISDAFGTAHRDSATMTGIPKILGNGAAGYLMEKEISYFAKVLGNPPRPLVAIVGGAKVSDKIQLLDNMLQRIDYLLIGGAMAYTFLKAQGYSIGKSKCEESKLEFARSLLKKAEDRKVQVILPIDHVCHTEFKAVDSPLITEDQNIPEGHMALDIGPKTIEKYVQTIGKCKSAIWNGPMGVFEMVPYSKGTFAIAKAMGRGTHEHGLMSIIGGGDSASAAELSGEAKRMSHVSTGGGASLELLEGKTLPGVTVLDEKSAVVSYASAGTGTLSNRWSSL
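Luminescent ATP detection (Kinase-Glo Plus) follows a 60-minute room-temperature incubation, with wells lacking PGK as controls. Buffer: 100 mM TEA (pH 7.6), 5 mM MgCl2, 0.01% Tween-20. Coupling enzyme GAPDH (100 nM final) supplies unstable 1,3-BPG in-well.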
PI5P4K alpha inh – inhibitors of human PI5P4K alpha; AID 652105; PI5P4Kalpha enzyme, ADP-Glo luminescence, 60 min; hits give low values; max response, %; 330,000 tested, 1.2% active; active = max response of -50% or lower; inconclusive = between -30% and -50%; inactive = -30% or higher; note: value at the top dose of about 77 µM; % is set by controls: 0 for no effect and ±100 for the full control effect
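Reactions run in 0.038 M HEPES pH 7.4, 0.28 mM EGTA, 0.1% CHAPS and 5% DMSO, with PI5P4Kalpha, substrate, compound and 5 microM ATP final, one hour at room temperature. Readout is ADP-Glo luminescence.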
ADP-Glo interf – counter-screen for PI5P4K inhibitors: ADP-Glo detection interference, no enzyme; shares compounds with PI5P4K alpha inh; ADP-Glo detection counter-screen, luciferase luminescence, no enzyme; Potency, µM (series often up to 76.9 µM), for inactives: at the highest dose activity change, negative = inhibition, hits mostly inhibitors; 1,100 tested, under 10 active
An asterisk follows results filed as active; i = inactive; ? = inconclusive; . = no result shown; [ ] = remark or other dose. Unless noted, calls come from the whole dose curve; as a rule, active = well fitted curve in the direction sought with a large enough effect; inconclusive = small, poorly fitted or top-dose-only effect, or another doubt; inactive = no such curve, though single readings can be large; an effect the other way counts as inactive or inconclusive.

SMILES	Glioma ERSR ind	Pin1 inhibitor	WRN helicase inh	FEN1 inh	Tb PGK inh	PI5P4K alpha inh	ADP-Glo interf
Cc1c2ccccc2cc[n+]1C	-1%	.	.	14%	.	.	.
O=C(CCC(=O)c1cccs1)Nc1ncccc1O	2%	4%	-32%	3%	-6%	-56*	-2%
COc1cccc(-c2nc3cc(SC)ccc3cc2CN(C(=O)c2sccc2C)C2CC2)c1	-1%	.	.	.	.	.	.
COc1ccc(S(=O)(=O)Nc2cccc3ccccc23)cc1	-5%	-2%	.	-3%	.	.	.
CCN(CC)c1ccc(/C=C2\SC(N)=NC2=O)cc1	1%	?	6%	15%	-8%	-1	.
COc1ccccc1CNc1nc(NCc2ccccc2OC)c2sccc2n1	-8%	.	-11%	.	.	.	-4%
COc1cccc(CCNc2ncnc3sc(C(=O)N4CCOCC4)c(C)c23)c1	-3%	.	.	.	.	.	.
CCOC(=O)c1ccc(CC(=O)c2oc3cc(O)ccc3c2C)o1	0%	?	-16%[57.1 µM]	-13%	-7%	.	.
Cc1ccccc1N=Nc1ccc(O)c2ncccc12	-1%	-14%	3%	-3%	-6%	0	.
CC(C)c1c(C(=O)N2CCN(CCO)CC2)cnn1-c1nccc(-c2cccs2)n1	-5%	.	.	.	.	.	.
O=C1C(=O)c2ncccc2-c2cccnc21	-6%	.	.	.	.	.	.
COc1ccc(CN2CCC(=O)N([C@H](CO)CC(C)C)CC2)cc1OC	-5%	0%	-7%	44%	-10%	-59*	-7%
COC(=O)C1CCN(C(=O)c2cc(-c3ccco3)nc3ccccc23)CC1	-4%	.	50µM*	40µM*	?	-82*	-3%
CSCC[C@H](NC(=O)[C@@H](Cc1ccc(O[S+](=O)([O-])O)cc1)NC(=O)[C@H](N)CC(=O)O)C(=O)NCC(=O)N[C@@H](Cc1c[nH]c2ccccc12)C(=O)N[C@H](CCSC)C(=O)N[C@H](CC(=O)O)C(=O)N[C@@H](Cc1ccccc1)C(N)=O	-4%	.	.	.	.	.	.
COCCNC(=S)Nc1ccc(N2CCOCC2)c(S(=O)(=O)Nc2ccc(Cl)cc2)c1	-2%	.	13%	.	2%	?	.
COc1cccc(C2CC(=O)N3CN(c4cccc(Cl)c4C)CSC3=C2C#N)c1OC (stereo not given)	-2%	4%	-3%	-25%	-8%	-93*	-14%
COc1ccc(/C=C/c2nc(C#N)c(NCc3ccc(C)cc3)o2)cc1OC	-1%	9%	.	-30%	-5%	.	.
CNC(=S)N(Cc1ccco1)Cc1cc2cc3c(cc2[nH]c1=O)OCCO3	-2%	-3%	?	3%	-8%	-57*	1%
CS(=O)(=O)c1ccc2nc(NC(=O)c3ccc(NS(=O)(=O)c4cccc([N+](=O)[O-])c4)cc3)sc2c1	0%	13%	-5%	-9%	-9%	-57*	-7%
COc1cc(/C=C2\C(=O)ON=C2c2ccccc2)cc(OC)c1OC	-16%	1%	-27%	-3%	-3%	-25	.
O=S1(=O)CC(N2CCSCC2)CN1Cc1cn(Cc2ccc(F)cc2)nn1 (stereo not given)	.	.	-5%	.	.	-28	2%
O=C(NCCN1CCN(c2ccccc2)CC1)C1CCCN(S(=O)(=O)c2cnc[nH]2)C1 (stereo not given)	-6%	-2%	-4%	-1%	-3%	-61*	4%
COc1cccc2c1C(=O)c1c(O)c3c(c(O)c1C2=O)C[C@](O)(C(=O)CO)C[C@H]3O[C@@H]1C[C@H](N)[C@H](O)[C@H](C)O1	-6%	.	.	.	.	.	.
CCOC(=O)Nc1ccc2c(CNC(C)c3ccccc3OC)cc(=O)oc2c1 (stereo not given)	-4%	8%	-9%	9%	-6%	-90*	-6%
N#Cc1c(-c2ccco2)nc(SCC(=O)Nc2cccc(Cl)c2)[nH]c1=O	-5%	-13%	?	-4%	-8%	.	.
SMILES	Glioma ERSR ind	Pin1 inhibitor	WRN helicase inh	FEN1 inh	Tb PGK inh	PI5P4K alpha inh	ADP-Glo interf
O=C1CC[C@@H](CN(Cc2cccnc2)C2CCN(c3ccc(NC(=O)c4cnccn4)cc3)CC2)N1	1%	.	.	.	.	.	.
O=C(NCCc1ccccc1)C(c1cccs1)N(C(=O)c1csnn1)C1CC1 (stereo not given)	-4%	1%	8%	-7%	0%	0	1%
CCNC(=S)N(Cc1ccco1)Cc1cc2cc3c(cc2[nH]c1=O)OCCO3	1%	4%	-11%	-7%	-12%	1	.
CCCCC1=CC2=C(c3ccco3)C(=O)C(C)(OC(=O)c3ccc(OC)cc3)C(=O)C2=CN1Cc1ccccc1 (stereo not given)	-1%	?	-8%	-8%	-8%	-71*	-2%
O=C(NCc1ccco1)c1c2c(nc3ccccc13)CCC2	-4%	.	45µM*	?	-24%	-71*	0%
O=C(NC1CCC(O)CC1)c1cc(-c2ccco2)nc2ccccc12 (stereo not given)	-4%	-8%	?	-24%	-14%	-67*	-6%
Cc1ccc(-c2csc(NC(=O)Cc3ccc(F)cc3)n2)o1	0%	9%	-33%	-22%	-4%	-56*	4%
CN(C)c1cccc(-c2nc(N3CCC(C(N)=O)CC3)ncc2F)c1	.	-2%	.	.	.	.	.
Cc1ccc(S(=O)(=O)N(CC(=O)Nc2ccccc2C(=O)O)c2ccccc2C)cc1	-2%	2%	-4%	12%	i	-51*	0%
O=[S+]([O-])(c1ccc2c(c1)OCCO2)N1CCN([S+](=O)([O-])c2ccccc2Br)CC1	.	-15%	.	.	.	.	.
O=C(Cc1cccs1)NCCc1csc(-c2ccccc2)n1	1%	0%	?	-3%	-7%	-60*	1%
O=C(Nc1ccc(N2CCOCC2)c(S(=O)(=O)Nc2ccc(Cl)cc2)c1)c1ccc(=O)[nH]n1	-5%	?	-6%[11.6 µM]	-7%	-18%	-62*	-6%
CN1CCN(C(c2ccccc2)c2ccc(Cl)cc2)CC1 (stereo not given)	-2%	0%	-1%	12%	6%	-52*	1%
